# Experimental data published in PubChem BioAssay (NCI).
# Where “and” joins values, the source holds several entries; their conditions need not be identical. Equal values may be shown once. About 83,000 compounds went through this panel and 20% of them were active in at least one assay; those are over-represented in the sample as a whole.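 Results are percent growth after 48 hours of single-concentration exposure. 100 means growth as in untreated cells, lower positive values show inhibition; negative values down to -100 show cell death.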 A number with no mark means an inactive call. Calls of active or inactive are those of the source. The calls were made as follows: active = growth percent below 10; inactive = the rest.
# What was measured:
# Experiment in all cases: NCI-60 one-dose screen, 48 h (100 = growth as untreated, 0 = no growth, -100 = all killed)
# Details in all cases: 10 µM unless noted
# HCT-15 colon = test system: HCT-15 colon
# HT29 colon = test system: HT29 colon
# SNB-75 CNS = test system: SNB-75 CNS
# SNB-19 CNS = test system: SNB-19 CNS
# U251 CNS = test system: U251 CNS
# PC-3 prostate = test system: PC-3 prostate
# SK-MEL-5 melanoma = test system: SK-MEL-5 melanoma
# UACC-62 melanoma = test system: UACC-62 melanoma
# LOX IMVI melanoma = test system: LOX IMVI melanoma
# SK-MEL-28 melanoma = test system: SK-MEL-28 melanoma
Compound,growth (HCT-15 colon),growth (HT29 colon),growth (SNB-75 CNS),growth (SNB-19 CNS),growth (U251 CNS),growth (PC-3 prostate),growth (SK-MEL-5 melanoma),growth (UACC-62 melanoma),growth (LOX IMVI melanoma),growth (SK-MEL-28 melanoma)
CC(C)C[C@H](NC(=O)[C@@H]1CCCCCCCCCCC(=O)N[C@@H](CC(=O)N2CCC[C@@H]2C2CCCC2)C(=O)N1)B(O)O,-36.7% (active),-18% (active),-77% (active),6.18% (active),-50.7% (active),8.18% (active),-92% (active),-86.8% (active),-93.3% (active),-5.72% (active)
CC(=O)Nc1cccc(-n2c(COc3ccc(Br)cc3)nc3ccccc32)c1,88.7% and 107%,123% and 115%,89% and 94.7%,96.9% and 98.7%,94.9% and 113%,72.8% and 103%,90.3% and 103%,71.9% and 91.9%,91.8% and 104%,101% and 106%
Cc1ccc(N=Nc2c(N)nn3c(-c4cc5ccccc5oc4=O)ccnc23)cc1,40.6%,30.2%,93.7%,32.2%,43%,54.6%,42.4%,82.3%,36%,44.7%
CN1C(=O)/C(=C\C(=O)c2cc3ccccc3oc2=O)c2ccccc21,39.7%,93.4%,96.8%,78.9%,42.6%,84.5%,92.1%,42.6%,58.9%,60.8%
N#Cc1c(-c2ccc(F)cc2)nc(SCc2ccccc2)nc1N1CCNCC1,-87.9% (active),-70.7% (active),-93% (active),-81.4% (active),-95.8% (active),-51.6% (active),-100% (active),-97.3% (active),-93.6% (active),-96.3% (active)
COc1ccc(-c2cc(C(=O)OCc3ccc(Br)cc3)nn2-c2ccc(S(C)(=O)=O)cc2)cc1OC,73.3%,87.3%,60.5%,84.6%,86.1%,72.1%,77.5%,72.6%,75.3%,102%
O=C(O)CC1S/C(=N/N=C/c2nc3ccccc3s2)NC1=O (stereo not given),76.5%,114%,96.9%,96.3%,89.8%,103%,96.9%,114%,100%,117%
N#CC1=C(c2cccs2)Nc2c(c(-c3ccccc3)nn2-c2ccccc2)C12C(=O)Nc1ccccc12 (stereo not given),11.9%,6.67% (active),60.5%,25.4%,11.6%,6.98% (active),23.9%,48.5%,61.6%,15.2%
O=S(=O)(c1nc(-c2ccc(Br)cc2)oc1-c1ccc(Cl)cc1)N1CCCC(O)C1 (stereo not given),42.6%,11.2%,94.6%,62%,64.8%,28.2%,82.6%,53.8%,4.05% (active),79.4%
COc1ccc2c(c1)C(=O)N(C)C2C1c2c(cc3c(c2OC)OCO3)CCN1C (stereo not given),22.5%,33.2%,37.3%,49.1%,42.7%,46.9%,24.9%,26.8%,46.7%,55.9%
COC(=O)c1c(C(=O)OC)c2ccc3c4ccccc4ccc3n2c1C(=O)C(C)Br (stereo not given),9.95% (active),24%,94.3%,52.1%,23.9%,47.1%,24.4%,33.5%,-5.75% (active),65.4%
Cc1ccc(C(=O)Nc2cc(-n3ccnc3C)cc(C(F)(F)F)c2)cc1C#Cc1cnc2cccnn12,5.01% (active),-16.8% (active),-28.1% (active),30.3%,22.1%,8.32% (active),-67.6% (active),-40% (active),-80.2% (active),-32.4% (active)
COC(=O)c1c(C(=O)OC)c2c3ccccc3c3ccccc3n2c1C(=O)C(C)(C)C,46.6%,71.9%,83.5%,96.2%,85.3%,35.3%,46.8%,50.1%,81.4%,92.5%
CCOC(=O)c1ccc(NC(=S)NC(=O)c2cccc(NC(=O)c3ccc(C)cc3)c2)cc1,75.3%,82.5%,73%,49.4%,2.07% (active),77.5%,85.8%,74.9%,51.9%,85.2%
O=C1NC(=S)/C(=C/c2cn(-c3ccccc3)nc2-c2ccccc2)S1,20%,22.9%,80.7%,14.3%,14.6%,34.9%,-42.3% (active),6.83% (active),28.9%,20.5%
CCCCCCCCc1cccc(CC(=O)Nc2ccc(C)cc2C(=O)O)c1,13.2% [25 µM],35.9% [25 µM],74.1% [25 µM],50.9% [25 µM],38.2% [25 µM],46.8% [25 µM],36.5% [25 µM],49.4% [25 µM],3.4% [25 µM] (active),65.5% [25 µM]
COC(=O)c1cc(C(=O)C(Br)Br)n2c1ccc1c3ccccc3ccc12,34.2%,63.1%,66.4%,58.6%,44.3%,56.3%,61.7%,51.8%,41.4%,105%
O=C(c1ccc(O)cc1)C1[C@H](c2ccc(Cl)cc2)[C@@H](c2ccccc2)NC12C(=O)Nc1ccc(Br)cc12 (stereo not given in full),-67% (active),-68.1% (active),-13% (active),-2.97% (active),-62% (active),-16% (active),-93.3% (active),-40% (active),-100% (active),-5.57% (active)
CC[C@]12C=CCN3CC[C@]4(C(=C(C(=O)OC)C1)Nc1cc(OC)c([C@@H]5[C@H]6O[C@H]6[C@@]6(CC)CC(C(=O)OC)=C7Nc8cc(OC)ccc8[C@@]78CCN5[C@@H]68)cc14)[C@@H]32,24.8%,58.9%,50%,58.2%,48.4%,18.7%,27.9%,42.9%,15.5%,82.5%
CCCCCCCCCCCCCCCCCC(=O)Nc1ccc(OC)cc1,99.1%,104%,144%,96.2%,102%,93.3%,102%,97.5%,95.9%,110%
COc1cccc2nc(Nc3cccc(NC(=O)c4ccc(CN5CCN(C)CC5)c(C(F)(F)F)c4)c3)ccc12,-79.1% (active),-69.3% (active),-97.5% (active),-100% (active),-73.7% (active),-50.9% (active),-100% (active),-99.1% (active),-100% (active),-100% (active)
CCOC(=O)c1ccc(NC(=S)NC(=O)c2ccc(NC(=O)C(C)C)cc2OC)cc1,23.6%,68.2%,51.1%,57.7%,63.4%,18%,-69% (active),30.2%,45.6%,50.8%
N/C(=N\c1nc2ccccc2s1)NC(=O)Nc1ccccc1F,25.7%,5.46% (active),-0.749% (active),28.9%,11.2%,33.3%,-0.0152% (active),25.3%,27%,57.3%
O=C(NNC(=O)c1ccc(OCc2nc3ccc(Cl)cc3[nH]2)cc1)Nc1ccc(Cl)c(C(F)(F)F)c1,97.6%,68.2%,59.8%,61.1%,30.7%,33.3%,70.4%,61.4%,48.2%,52.8%
CCCN(CCC)S(=O)(=O)c1ccc(C(=O)O)cc1.CCCN(CCC)S(=O)(=O)c1ccc(C(=O)O)cc1.[Cl][Pt+2][Cl].[NH2-].[NH2-],87.8%,42%,1.96% (active),26.7%,-27.5% (active),39.7%,-91.2% (active),-90.2% (active),-9.75% (active),1.28% (active)
